The campaign covered roughly 53,000 compounds. About 900 (1.7%) showed an effect of 50% or more. This excerpt belongs to a sample that is enriched for strong results.
System: Mycobacterium tuberculosis
Test: Cornell - Phenotypic assay to identify agents that inhibit growth of Mycobacterium tuberculosis
Type: functional
Parameters: scale not given: direction of the effect not stated beside the values
Details: 10 mM as filed; unlikely as a test dose

Row | SMILES | Percent Effect [%]
1 | c1ccc(Cc2nc(CNCCn3cccn3)cs2)cc1 | 73.18
2 | Cc1cc(NC(=O)NCc2ccncc2)ccc1OC(C)C | 88.24
3 | O=C(c1cc(C2CCCC2)no1)N1CC(O)C1 | 18.4
4 | CC(NC(=O)c1cc(-c2cccc(Cl)c2)no1)C(=O)N1CCCC1 (centres undefined) | 1.351
5 | Cc1nc(Nc2nnc(C)s2)cc(C2CCCN2c2ccncc2)n1 (centres undefined) | -13.84
6 | Cc1cc(C)c2[nH]c(=O)c(CN3CCCC(O)(CO)C3)cc2c1 (centres undefined) | 23.96
7 | CC(C)CC(=O)N1Cc2ccccc2CC1C(=O)Nc1nncs1 (centres undefined) | 29.19
8 | Cc1ccc(N2N=C(C(=O)O)S(=O)(=O)c3cccnc32)cc1 | 51.3
9 | CCN1CCC2(CC1)CN(CCO)c1ccccc12 | -37.58
10 | O=C(Cc1cccnc1)N1CC(Cc2nccc3cc[nH]c23)C1 | 4.598
11 | Cc1nc2sccn2c1CN(CCCN(C)C)Cc1ccco1.O=C(O)CC(O)(CC(=O)O)C(=O)O | 33.13
12 | COCCNc1cc(-c2ccccc2S(N)(=O)=O)c2cc[nH]c2n1 | 21.18
13 | CCCNC(=O)Nc1ccc2c(c1)N(S(=O)(=O)CC)CC2 | 11.66
14 | O=S(=O)(c1ccc(-c2cnco2)cc1)N1CCCC2(CCNCC2)CC1 | -3.285
15 | COc1ccc(Cl)cc1-c1nc(N)nc(N(C)C)n1 | 31.47
16 | Cn1cc(NC(=O)C2CC(=O)N(c3n[nH]c4cccc(F)c34)C2)cn1 (centres undefined) | -30.85
17 | Cc1ccc(OCC(=O)NS(=O)(=O)Cc2ccccc2)cc1 | 7.336
18 | Cc1ccc(N2C[C@@H]3OCCN(Cc4c(C)noc4C)[C@@H]3C2)nn1 | 2.66
19 | Cc1nc(-c2ccc(CO)cc2)cc(C2CCNCC2)n1.Cl | 12.1
20 | Cc1noc(NC(=O)c2ccc(OC(F)(F)F)cc2)n1 | 104.6
21 | Cc1nn(C)c(Cl)c1C1CCCN1Cc1noc(C2CC2)n1 (centres undefined) | -6.241
22 | CCCC(=O)N(CCCN1CCOCC1)c1nc2c(C)c(C)ccc2s1.Cl | 69.7
23 | N#Cc1ncn(CCC(=O)Nc2cc(Cl)ccc2Cl)n1 | 44.53

Row | SMILES | Percent Effect [%]
24 | CCN1c2ccc(-c3cncn3CC(=O)NC(C)(C)C)cc2CC1C.Cl (centres undefined) | -3.554
25 | CCOCC(=O)Nc1nccn1Cc1ccccc1Cl | 48.83
26 | Cc1nc2sccn2c1CNC1(c2ccccc2F)CCCC1.O=C(O)CC(O)(CC(=O)O)C(=O)O | 21.81
27 | CS(=O)(=O)N1CCN(c2ccnc(N3CCCCC3)n2)CC1 | 63
28 | O=C(Nc1ccnc2ccnn12)c1ccc(NC2CC2)nc1 | -11.01
29 | CN(Cc1ccc(F)cc1)CC1(O)CCN(C(=O)c2cccs2)C1 (centres undefined) | -44.56
30 | Cc1noc(C)c1-c1cc(CCC2CN(C(=O)C(C)C)CCO2)ncn1 (centres undefined) | 37.61
31 | CCn1ccc(CNC(=O)c2cc(OC)cc(OC)c2)n1 | 3.102
32 | O=C1CCC(c2nc(C3CCN(C(=O)C4CC4)CC3)no2)N1 (centres undefined) | 13.14
33 | CC(C)n1ccc(CN2CCN(c3cc(NC4CC4)nc(N)n3)CC2)c1 | 13.37
34 | CC(C)N1CC2(CCCN(c3ccnc4ccccc34)C2)CCC1=O (centres undefined) | 17.47
35 | CC(=O)c1ccc(N2CCN(C(=O)c3cc(C(C)C)nn3C)CC2)cc1 | 16.14
36 | COCc1nc2cc(NCc3ccc(C)o3)ccc2o1 | 107.3
37 | CC(C)NC1CCN(CCc2ccc3c(c2)CCO3)CC1 | 56.74
38 | CS(=O)(=O)N1CCC2(CC1)CN(CC1CCOC1)c1ccccc12.O=C(O)C(F)(F)F (centres undefined) | 24.53
39 | Cc1nc(CN2CCC3(CC2)NC(=O)CC3c2ccncc2)cs1.O=C(O)C(F)(F)F.O=C(O)C(F)(F)F (centres undefined) | 21.18
40 | CN1CCN(C(=O)CCn2nnc3ccccc32)CC(C(N)=O)C1 (centres undefined) | 53.1
41 | COc1cccc(CNC(=O)c2ccccc2-n2cnc(CN)c2)c1 | -31.51
42 | Cc1cc(C(=O)N2CCN(c3nc4ccccc4s3)CC2)no1 | -60.39
43 | CNc1ncc(CN(C)C(=O)c2c[nH]nc2-c2cccc(F)c2)cn1 | 11.75
44 | Cc1ccc(N(C)[C@@H]2CC[C@@H]3CN(C(=O)C4CCOCC4)C[C@@H]32)nn1 | -1.727
45 | COc1ccc(Oc2ccc(C(F)(F)F)cn2)cc1CN1CCCC1 | 50.99
46 | Cc1cc(C)n(C2CN(c3ncnc4[nH]ccc34)C2)n1 | -54.22

Row | SMILES | Percent Effect [%]
47 | CSC(C)C(=O)N1CCCN(Cc2nccn2C)CC1 (centres undefined) | -38.31
48 | CCC(C)CNc1ccc2oc(COC)nc2c1 (centres undefined) | 35.01
49 | Cn1cccc1C(O)CNS(=O)(=O)Cc1ccccc1 (centres undefined) | -41.72
50 | CNc1cc(CCNC(=O)c2cccnc2)nc(-c2ccncc2)n1 | -1.38
51 | O=C(O)C(F)(F)F.O=C(O)C(F)(F)F.c1cncc(-c2ccc3c(c2)CCC32CCN(Cc3ccco3)CC2)c1 | 82.31
52 | COCCN1C(=O)CC[C@]12CC[C@@H](NC(=O)c1cnccn1)CC2 | 8.611
53 | C=C/C=c1\c(=C/C)oc2c(NCc3ccccc3)nc(C)nc12 | 70.49
54 | O=C(Nc1cccc2c1CCCC2)C1CCCN1c1nccs1 (centres undefined) | -2.486
55 | CC(C)[C@H](N)C(=O)N1CCSc2ccccc2C1.Cl | 15.34
56 | CC(C)CN1C[C@H]2CCN(C(=O)NC3CCCC3)CC[C@H]2S1(=O)=O | 15.88
57 | CCOc1cccc(COC(=O)c2ccc(Cl)cn2)n1 | 25.49
58 | Cn1ccc(C(=O)N2CCCC(c3cc4cccnc4c(O)n3)C2)n1 (centres undefined) | -16.1
59 | Cl.c1ccc(CCNc2cccc(C3CCCNC3)n2)cc1 (centres undefined) | 12.44
60 | c1nc(-c2nc(C3CCOC3)no2)cs1 (centres undefined) | -30.96
61 | COc1cccc(Cl)c1C(C(=O)O)N1CCC(Cn2cccn2)CC1 (centres undefined) | -18.71
62 | CCOCC1CN(C(=O)Cc2ccccn2)Cc2cn(C)nc21 (centres undefined) | -4.26
63 | Cn1cc(CC2CCN(C(=O)NCCc3cccc(O)c3)C2)cn1 (centres undefined) | 9.063
64 | CC[C@H](N)C(=O)Nc1nn(CC(F)(F)F)c2cc(OC(C)C)ccc12 | 15.83
65 | O=C(CNc1ccccc1Cl)Nc1cc(-n2cnnn2)ccc1F | 22.69
66 | CS(=O)(=O)NC[C@]12COC[C@H]1CN(C(=O)C1CC=CC1)C2 | -4.911
67 | CCc1cccc2c(CC(=O)N(C)CCN(C)C)c(C)[nH]c12.O=C(O)CC(O)(CC(=O)O)C(=O)O | 51.84
68 | Cc1nn(C)c(N(C)C)c1CNC(C)c1cccc(OC(C)C)c1 (centres undefined) | 54.17
69 | CC(C)C(=O)N1CCN(C(=O)c2cc(C(C)C)no2)[C@H]2CS(=O)(=O)C[C@H]21 | 24.89

Source: ChEMBL document CHEMBL3988442, “University of Dundee, Small-Polar-MMV Screening Library” (2021)
